Compound activity (PubChem)
HEK cytotox: Cytotoxic Profiling in HEK 293 Cell Line of Diverse Libraries Using Quantitative High-Throughput Screening; HEK 293 viability, ATP luminescence (CellTiter-Glo), 48-72 h; Potency, µM (top dose mostly 115 µM), inactives show top-dose activity change, negative = cytotoxicity, most hits filed as inhibitors; hit rate 6.6% among 94,000; also: nearly all actives have a fitted effect of over 60% in size
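Pintool-delivered compounds were incubated with HEK 293 cells (250 cells/well) at 37 degree Celsius for 48 or 72 hr. ATP-dependent luminescence (CellTiter-Glo) then reported remaining viable cells.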
Luciferase inh: Firefly luciferase inhibition profiling of diverse chemical library using quantitative high-throughput screening. Potency, µM (highest dose often 115 µM), usual class: inhibitors. purified P. pyralis luciferase, luminescence, biochemical. hit rate 2.5% among 76,000; also: nearly all actives have a fitted effect of over 65% in size
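Inhibitors were tested against purified firefly luciferase in a biochemical, low-substrate format (both substrates at 10uM) and luminescence measured with a CCD imager.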
NIH3T3 tox: Cytotoxic Profiling in NIH 3T3 Cell Line of Diverse Libraries Using Quantitative High-Throughput Screening | NIH 3T3 viability, CellTiter-Glo ATP luminescence, 48-72 h | Potency, µM (top dose mostly 96.7 µM), without a hit: top-dose activity change, negative = cytotoxicity, actives largely listed as inhibitors | hit rate 4.3% among 94,000; also: nearly all actives have a fitted effect of over 55% in size
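Cytotoxicity is measured as loss of cellular ATP: NIH 3T3 cells (400/well) are exposed to compound for 48 or 72 hr at 37 °C, then CellTiter-Glo luminescence is imaged after 10 min at room temperature.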
NPR1 antag: Natriuretic polypeptide receptor (hNpr1) antagonism - Primary qHTS; HEK293 hNpr1 GloSensor cGMP, ANP-stimulated luminescence; Potency, µM (top dose mostly 46.3 µM), for inactives: at the highest dose activity change, negative = inhibition, usual class: inhibitors; hit rate 1.6% among 76,000; calls by dose curve; also: nearly all actives have a fitted effect of over 60% in size
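Compound pre-incubated 30 min at room temperature on GloSensor-loaded HEK293 cells stably carrying hNpr1 and the pGS-40F cGMP biosensor. Stimulation uses hNppA at 0.1 nM final; luminescence is taken at baseline and 20 min post-agonist.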
GPT2 inh: Primary qHTS assay for inhibitors of Glutamate pyruvate transaminase 2 (GPT2); Potency, µM (titrated, usually from 57.7 µM), for the others: at the highest dose activity change, negative = inhibition, most hits filed as inhibitors; hit rate 0.25% among 100,000; Recombinant GPT2, coupled pyruvate oxidase/HRP Amplex Red fluorescence; also: nearly all actives have a fitted effect of over 60% in size
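Recombinant GPT2 (10ng/uL) with 250uM a-KG and 2mM L-alanine, 30 min at room temperature, in HEPES pH 7.5 buffer. Pyruvate detected by pyruvate oxidase/HRP/Amplex Red fluorescence after 30 min in the dark; AOA (50uM) as positive control.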
* marks the source's active call; other numbers are inactive results; i = inactive; ? = inconclusive; . = no result shown; [ ] = dose if it differs, or a comment. In the library only some 10% were active in any assay of this set; here they are far more common. Unless noted, calls follow the shape of the dose curve; as a rule, active = well fitted curve in the direction sought with a large enough effect; inconclusive = small, poorly fitted or top-dose-only effect, or another doubt; inactive = no such curve, though single readings can be large; an effect the other way counts as inactive or inconclusive. % is scaled to controls: 0 for no effect and ±100 for the full control effect; potency is read from the fitted curve at half-maximal effect.

SMILES | HEK cytotox | Luciferase inh | NIH3T3 tox | NPR1 antag | GPT2 inh
Cc1nc(-c2ccc(C(F)(F)F)cc2)cc([C@H]2CN3CC[C@H]2C[C@@H]3CNS(C)(=O)=O)n1 | ? | i | 40µM* | 1% | ?
Cc1nc(-c2cccs2)cc([C@H]2CN3CC[C@H]2C[C@@H]3CO)n1 | -106%[172 µM] | i | 16µM* | 2%[70.6 µM] | -10%[88.5 µM]
CC(C)NC(=O)OC[C@H]1C[C@@H]2CCN1C[C@@H]2c1cc(-c2ccc(F)cc2)nn1C | 112µM* | i | ? | -2%[70.6 µM] | 4%[88.5 µM]
O=C(COc1ccc(F)cc1)N1[C@H]2CC[C@@H]1c1cnc(-c3ccccc3)nc1C2 | ? | . | -33% | . | i
COCCNC(=O)[C@H]1CN2CCC1C[C@@H]2Cn1cc(-c2cccc(N)c2)nn1 (stereo not given in full) | -10%[172 µM] | i | -18%[174 µM] | 0%[70.6 µM] | i
Cc1nc(-c2ccc(N(C)C)cc2)cc([C@H]2CN3CC[C@H]2C[C@@H]3COC(=O)NC(C)C)n1 | ? | ? | ? | 2% | i
Cc1nc(-c2ccccc2Br)cc([C@H]2CN3CC[C@H]2C[C@@H]3CNS(=O)(=O)c2cccs2)n1 | 79µM* | i | 79µM* | 4% | 5%
O=C1NC2(CCCN(Cc3cccnc3)C2)COc2ccccc21 (stereo not given) | 89µM* | i | 35µM* | -23%[70.6 µM] | 3%[88.5 µM]
CC(=O)c1ccc(NC(=O)NC[C@H]2C[C@@H]3CCN2C[C@@H]3CN2CCCCC2)cc1 | -6%[172 µM] | i | ? | 8%[70.6 µM] | -9%[88.5 µM]
Cc1nc(-c2cccs2)cc([C@H]2CN3CC[C@H]2C[C@@H]3CNC(=O)c2ccc3c(c2)OCO3)n1 | ? | i | 40µM* | -7% | -1%
CCN(CC)C[C@H]1CN2CC[C@H]1C[C@@H]2CNS(=O)(=O)c1ccc(Cl)cc1 | ? | i | 71µM* | 2%[70.6 µM] | i
Cc1cccc(NC(=O)N2[C@H]3CC[C@@H]2c2cnc(-c4ccccc4)nc2C3)c1 | 40µM* | i | ? | -29% | 3%
COc1ccc(OC)c(S(=O)(=O)NC[C@H]2C[C@@H]3CCN2C[C@@H]3c2cc(-c3ccc(F)cc3)nn2C)c1 | 28µM* | i | ? | -20% | -2%
CCc1cc(OC)c(C[C@H](C)N)cc1OC | . | . | . | . | i
Cn1nc(-c2cccs2)cc1[C@H]1CN2CC[C@H]1C[C@@H]2CNS(=O)(=O)c1ccccc1 | -26% | i | ? | 3% | 1%
Cn1nc(-c2ccccc2)cc1[C@H]1CN2CC[C@H]1C[C@@H]2CNS(=O)(=O)Cc1ccccc1 | 79µM* | i | 79µM* | 6% | i
Cc1nc(-c2ccc(N(C)C)cc2)cc([C@H]2CN3CC[C@H]2C[C@@H]3CNC(=O)c2ccccc2)n1 | ? | i | 45µM* | -2% | -11%
C[C@H](N)Cc1cccc(C(F)(F)F)c1 | . | . | . | . | -5%
CC(=O)Nc1ccc(S(=O)(=O)NC[C@H]2C[C@@H]3CCN2C[C@@H]3c2cc(-c3ccc(N(C)C)cc3)nc(C)n2)cc1 | 22µM* | ? | 25µM* | -2% | i
CC[C@H]1CN2CC[C@H]1C[C@@H]2CNS(=O)(=O)c1ccc2ccccc2c1 | ? | i | -14%[174 µM] | 1%[70.6 µM] | i
O=C1Nc2ccccc2CC12CN(Cc1cccnc1)C2 | -2%[172 µM] | . | -15%[138 µM] | . | ?
Cc1nc(-c2ccccc2)cc([C@H]2CN3CC[C@H]2C[C@@H]3CNS(C)(=O)=O)n1 | -21%[172 µM] | i | ? | -9%[70.6 µM] | i
COc1ccc(CC(=O)N2[C@H]3CC[C@@H]2c2cnc(-c4ccc(F)cc4)nc2C3)cc1OC | 79µM* | i | -19% | -29% | i
